PubChem BioAssay AID504607 (Sanford-Burnham Center for Chemical Genomics, 2011)
The campaign covered roughly 6,200 compounds. About 4,800 (77%) were called active. So high a share suggests a set chosen from earlier hits. A selection follows. Unmarked numbers belong to inactive results.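 How the source made its calls: active means mean inhibition at 8 µM reaching about 37%, which flags the compound as non-specific (limit read from the data); inactive means the rest.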

Experiment: full-length luciferase signal inhibition, confirmation, counter-screen for Mdm2/MdmX interaction inhibitor project, cell-based, single concentration, SaOS-2 (AID 504607);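 further: p53-null SaOS-2 cells with luciferase driven by a doxycycline-inducible promoter; compound on cells about two nights before reading with doxycycline added after day one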
Conditions: SaOS-2 full-length luciferase counterscreen, luminescence; at 8 µM; stronger effect = higher value

SMILES	inhibition
O=Cc1cn(Cc2ccc(F)cc2Cl)c2ccccc12	35.1%
Cc1cc2ccccn2c1C(C[N+](=O)[O-])c1c(F)cccc1Cl (centres undefined)	29.6%
CNC(=O)O/N=C(\N)Cc1csc2ccc(Cl)cc12	126% (active)
O=C1NC(=O)N(CCc2ccc(F)cc2)C(=O)/C1=C/C=C/c1ccccc1	83.8% (active)
CCCCCCCCCCCCn1ccc(=N)cc1	52.1% (active)
O=C1C2(Cl)C3(Cl)C4(Cl)C(Cl)(Cl)C5(Cl)C3(Cl)C1(Cl)C5(Cl)C24Cl (centres undefined)	46.6% (active)
COC(=O)C1=C(c2ccc(F)cc2OCc2ccccc2)C[C@@H]2CC[C@H]1N2C(=O)NCc1ccc2[nH]ccc2c1	94.7% (active)
CCOc1ccc(-c2cc(C)[n+](CCN(CC)CC)c(-c3ccc(OCC)cc3)c2)cc1	22.3%
CNC(=O)O/N=C(\N)Cc1csc2ccccc12	81.2% (active)
